Compound activity (PubChem)
The list is not random: actives were taken first. Their share in the collection is about 4.6%.
Wee1 stabilizer – inhibitors of human Wee1 degradation; P30291; HeLa Luc-Wee1K328M stability, luciferase luminescence; 100% = proteasome inhibitor MG132 effect; reporter increase, % at 5 µM; actives 1.2% (n = 220,000); AID 1321;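 active means activation above the mean of all tested compounds plus 3 SD, set per screening run, cut at about 8.8% in these data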;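 further: cells exposed to compound for 20 h before luminescence read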
DAX1 inh-1 – blocks DAX1 repression of SF-1 activated StAR promoter | HEK293T StAR-luciferase reporter, SF-1/DAX-1 repression relief | inhibition, % at 6.8 µM | actives 1.1% (n = 370,000);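 active means inhibition above the mean over all tested compounds plus 3 SD, cut at about 3.6% in these data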;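 further: higher inhibition means more luminescence from relief of DAX-1 repression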
hcDAF12 agonist – activators of H. contortus DAF-12 nuclear receptor. activation, % at 6.8 µM. actives 1.4% (n = 370,000). AID 652067. HEK293 hcDAF-12 lit1-tk-luc reporter, luminescence; 0% DMSO, 100% Δ7-dafachronic acid;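 active means activation above the mean of all tested compounds plus 3 SD, cut at about 5.5% in these data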
hgDAF12 agonist – agonists of H. glycines DAF-12 nuclear receptor. HEK293 GAL4-hgDAF12 UAS-luciferase reporter, agonist luminescence; normalized to butyrate control. activation, % at 6.8 µM. actives 1.8% (n = 370,000);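 active means activation above a cutoff set at the mean of all screened compounds plus 3 SD, cut at about 10% in these data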
ssDAF-12 act – S. stercoralis DAF-12 activation, primary screen; HEK293 ssDAF-12/GRIP1 lit1-tk-luc reporter, luminescence; % of 3 µM dafachronic acid response; activation, % at 6.8 µM; actives 1% (n = 370,000); AID 652126;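 active means activation above the mean over all tested compounds plus 3 SD, cut at about 0.9% in these data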
DAX1 inh-2 – inhibits human nuclear receptor DAX1; P51843; inhibition, % at 6.75 µM; AID 504766; actives 0.99% (n = 340,000); HEK293 Gal4-DAX1 luciferase reporter, luminescence;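 active means inhibition above the mean over all tested compounds plus 3 SD, cut at about 4.2% in these data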;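 further: inhibition shows as a rise in luminescence from relieved DAX1 repression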
Target sequence (P51843 207-470 limits assumed): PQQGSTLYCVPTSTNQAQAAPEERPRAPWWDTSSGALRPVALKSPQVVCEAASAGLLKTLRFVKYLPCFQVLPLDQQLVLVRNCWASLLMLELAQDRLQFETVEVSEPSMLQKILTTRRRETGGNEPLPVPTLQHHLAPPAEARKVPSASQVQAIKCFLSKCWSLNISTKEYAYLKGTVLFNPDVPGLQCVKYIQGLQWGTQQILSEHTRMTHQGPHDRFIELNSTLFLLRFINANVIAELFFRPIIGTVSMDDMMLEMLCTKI
LXR ag – counter-screen for hcDAF-12 agonists: agonists of human LXR-beta. shares compounds with hcDAF12 agonist. HEK293 Gal4-LXR tk-luc reporter, luminescence, 24 h; normalized: DMSO 0%, positive control 100%. activation, % at 6.8 µM. 3,400 tested, under 10 active;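 active means mean percent activation of the reporter above a cutoff set as the average over tested compounds plus their standard deviation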
hcDAF12 ag – confirmation of H. contortus DAF-12 agonists. activation, % at 6.8 µM. actives 61% (n = 3,400). HEK293 hcDAF-12 lit1-tk-luc reporter, luminescence; % of Δ7-dafachronic acid response. shares compounds with hcDAF12 agonist;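 active means mean activation across triplicate tests above the threshold derived from the earlier primary screen, cut at about 5.5% in these data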
hgDAF12 ag – hgDAF-12 agonism, confirmation assay | shares compounds with hgDAF12 agonist | HEK293 GAL4-hgDAF12 luciferase reporter, agonist mode; percent of butyrate response | activation, % at 6.8 µM | actives 80% (n = 3,300);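 active means mean activation over triplicate wells above the hit cutoff derived from the earlier primary screen, cut at about 11% in these data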
LXRb DAF12 ctr – LXR-beta agonism as DAF-12 counter-screen | activation, % at 6.8 µM | HEK293 Gal4-LXR luciferase reporter, 24 h | shares compounds with hgDAF12 agonist | 3,300 tested, under 10 active;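 active means mean activation of the triplicate above a set limit carried over from the primary screen, none filed active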
Numbers stand for hits; i = inactive; nt = not tested or not shown; ! = not confirmed by another sample.

SMILES	Wee1 stabilizer	DAX1 inh-1	hcDAF12 agonist	hgDAF12 agonist	ssDAF-12 act	DAX1 inh-2	LXR ag	hcDAF12 ag	hgDAF12 ag	LXRb DAF12 ctr
Cc1ccc(N(C(=O)CNC(=O)c2ccco2)C(C(=O)NC2CCCC2)c2cccnc2)cc1F (centres undefined)	nt	i	i	i	i	i	nt	nt	nt	nt
C[C@H](O)[C@@H]1CN2CCc3c([nH]c4c(-c5ccccc5)cccc34)[C@@H]2C[C@@H]1N(C)C(=S)NCCc1ccccc1	nt	i	i	i	i	nt	nt	nt	nt	nt
Cc1ccc(NC(=S)NC2CCN(Cc3ccccc3)CC2)cc1C	i	i	i	i	i	i	nt	nt	nt	nt
COC(=O)[C@]12CCCCC=C1N(Cc1ccc(OC)cc1)C(=O)[C@@H]2CC(=O)NCc1ccc(C)o1	nt	i	i	i	i	nt	nt	nt	nt	nt
COc1ccc(-n2nc(C(=O)N(C)C)nc2-c2ccccc2)cc1	nt	i	i	i	i	i	nt	nt	nt	nt
CCn1c(Cc2ccccc2)n[nH]c1=S	i	i	i	i	i	i	nt	nt	nt	nt
COc1ccc(C(=O)NNC(=S)NC(=O)c2ccc(OC)cc2)cc1	nt	i	i	i	i	i	nt	nt	nt	nt
NC(=N\N=Cc1ccco1)/C(N)=N/N=Cc1ccco1	nt	i	i	i	i	i	nt	nt	nt	nt
COC(=O)C(C(=O)OC)C(CC(=O)c1ccc(Br)cc1)c1ccccc1 (centres undefined)	nt	i	i	i	i	i	nt	nt	nt	nt
Cc1cccc(Nc2nc(-c3ccc(F)c(C)c3)cs2)n1	nt	i	9.0	13.7	1.2	5.4	i	7.7	17.1	i
O=[N+]([O-])c1ccccc1/C=C/c1ccc2ccccc2n1	nt	i	18	16	2.1	7.1	i	12	20	i
Cn1c(SCc2ccccc2F)nc2cccnc21	i	i	8.0	14	i	i	i	5.7	18	i
C/C(N)=C(/C#N)C(=O)CSc1nc2ccc(C)cc2[nH]1	i	4.3	11	17	1.4	i	i	7.1	16	i
O=C(N/N=C/c1c[nH]c2ccccc12)c1ccc2c(c1)OCCO2	i	i	13	18	1.7	i	i	7.0	23	i
CNCc1ccccc1OCC(=O)Nc1ccccc1	i	i	7.0	i	i	i	i	i	nt	nt
CC1=NC(=O)C(N=Nc2cccc(O)c2)N1c1ccccc1 (centres undefined)	i	i	9.3	14.2	i	i	i	12.4	16.3	i
CCOC(=O)c1sc(=NC(=O)c2ccco2)n(C)c1C	i	i	9.0	13.5	i	i	i	11.1	13.6	i
COc1cc(/C=C/C(=O)OCC(=O)N2CC(C)OC(C)C2)ccc1OCC#N (centres undefined)	nt	i	i	i	i	i	nt	nt	nt	nt
O=C(CSc1nnc(C2CC2)n1C1CC1)c1cc(F)ccc1F	nt	i	i	i	i	i	nt	nt	nt	nt
Cc1ccc(NC(=O)c2ccc3ccccc3n2)nc1	i	3.8	16	16	3.5	i	i	17	20	i
CC1=CN2C(=N)/C(=C/c3ccco3)C(=O)N=C2S1	i	4.0	10	16	1.6	i	i	i	12	i
CCCC(=O)N1CCCC1(C)C(=O)Nc1ccc2c(c1)CCN2C(C)=O (centres undefined)	nt	i	i	i	i	nt	nt	nt	nt	nt
Cc1ccc2nc(-c3ccccc3)c(Cc3cccc(F)c3)n2c1	nt	i	8.7	13.8	i	nt	i	i	i	i
Cc1nn2c(NCCCN3CCOCC3)c3c(nc2c1-c1ccccc1)CCC3	i	i	i	i	i	i	nt	nt	nt	nt
CC(=Nc1cccc(C)c1)c1sc2ccccc2c1O	i	i	15	14	4.0	i	i	13	25	i
SMILES	Wee1 stabilizer	DAX1 inh-1	hcDAF12 agonist	hgDAF12 agonist	ssDAF-12 act	DAX1 inh-2	LXR ag	hcDAF12 ag	hgDAF12 ag	LXRb DAF12 ctr
CC(C)n1c(CNC(=O)c2ccccc2F)nnc1SCC(=O)NC1CCCCC1	nt	i	i	i	i	i	nt	nt	nt	nt
N#Cc1ccc(C(=O)Nc2ccc3ccccc3c2)cc1	nt	i	7.9	20	i	i	i	i	22	i
Cc1ccc(CSc2nnc(-c3cccc4ccccc34)o2)cc1	nt	i	i	i	i	i	nt	nt	nt	nt
Cc1ccc2c(C)nc(/N=C(\N)NC(=O)N3c4ccccc4Sc4ccccc43)nc2c1	i	i	10!	i	i	i	i	i	nt	nt
Cc1cc(C[n+]2cc(Cl)ccc2N)c2ncccc2c1	i	i	i	i	i	i	nt	nt	nt	nt
Cc1nc(-c2ccccc2)sc1C(=O)NS(=O)(=O)c1ccc(CN2CCN(c3ccccc3)CC2)cc1	nt	i	i	i	i	nt	nt	nt	nt	nt
CC(C)Oc1cccc(NC(=O)C2(C)CCCN2C(=O)C(C)C)c1 (centres undefined)	nt	i	i	i	i	nt	nt	nt	nt	nt
CN1C(=O)C2C=CC1C1C(=O)N(c3ccccc3)C(=O)C21 (centres undefined)	i	4.0	9.5	17	i	i	i	6.2	i	i
CCOC(=O)Cn1cc(CN2CCS(=O)(=O)N(Cc3ccc(F)cc3)C(C(=O)OC)C2)nn1 (centres undefined)	nt	i	i	i	i	nt	nt	nt	nt	nt
O=C(N/N=C/c1c[nH]c2ccccc12)c1cccs1	i	i	6.9	14	1.7	nt	i	6.4	11	i
O=C(N/N=C/c1cn(-c2ccccc2)nc1-c1cc2ccccc2o1)c1ccncc1	i	i	6.8	19	2.0	i	i	i	15	i
COc1ncnc2c1ncn2CCCNCc1ccc(C)o1	nt	i	i	i	i	i	nt	nt	nt	nt
O=[N+]([O-])c1cccc(N=Cc2sc3ccccc3c2O)c1	i	i	i	i	i	nt	nt	nt	nt	nt
Oc1ccc(C[C@H]2CN([C@@H](Cc3ccccc3)CN3CCCC3CN3C(=S)NC[C@@H]3Cc3ccccc3)C(=S)N2CC2CCCCC2)cc1 (some centres undefined)	nt	i	i	i	i	nt	nt	nt	nt	nt
CC(C)c1ccc2nc(NC(=O)C3CC3)sc2c1	nt	i	7.0	22.1	i	i	i	i	17.0	i
C/C(=N\NC(=O)c1c[nH]c2ccccc12)c1ccc2c(c1)OCO2	i	i	7.2	i	i	i	i	i	nt	nt
COc1ccccc1Cc1c(-c2ccc(C)cc2)nc2cc(C)c(Br)c(C)n12	nt	i	9.9	12.2	1.9	nt	i	11.3	nt	nt
Cc1ccc(-c2cc(-c3ccc(C)cc3O)[nH]n2)cc1	nt	i	15.1	19.1	2.9	5.1	i	10.4	22.2	i
COc1ccc(-c2nc3c(C)cc(Br)cn3c2Cc2cccc(Cl)c2)cc1OC	nt	i	i	i	i	nt	nt	nt	nt	nt
